Measured values published in PubChem BioAssay AID1159580 (chemical genetic matrix, 2015).
Where “and” joins values, the source holds several entries; their conditions need not be identical. Identical values can stand only once. The whole screen tested about 5,500 compounds, of which about 2,000 (36%) were called active. About 18% were inconclusive and are not listed. No stated cut-off is given here; in the data, active means normalized growth mostly below about 0.91 (no sharp cut-off); inconclusive means no clear call, values can overlap the other calls; inactive means mostly above about 0.92. This is one part of the list.

Test: chemical genetic growth profiling, strain panel (AID 1159580);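 further: tested at 20 µM; growth read once vehicle control cultures reached saturation at 30 °C; 1 = growth at the plate median or of vehicle wells; lower values mean less growth of the strain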
Settings: S. cerevisiae deletion strains, growth OD

Measured: normalized growth

Nc1nc2c(c(=O)[nH]1)N(C=O)C(CNc1ccc(C(=O)N[C@@H](CCC(=O)O)C(=O)O)cc1)CN2 (stereo not given in full)
inactive: locus YAL021C, strain ccr4, active compounds read low 0.973 | locus YAL026C, strain drs2, active compounds read low 1 | locus YAL030W, strain snc1, active compounds read low 0.969 | locus YBL061C, strain skt5, active compounds read low 0.975 | locus YBR009C, strain hhf1, active compounds read low 1.02 | locus YBR021W, strain FUR4, active compounds read low 0.988 | locus YBR023C, strain chs3, active compounds read low 0.971 | locus YBR171W, strain sec66, active compounds read low 0.94 | locus YBR229C, strain ROT2, active compounds read low 0.991 | locus YBR231C, strain swc5, active compounds read low 0.943 | locus YBR279W, strain paf1, active compounds read low 0.991 | locus YCL011C, strain gbp2, active compounds read low 0.99 | locus YCL016C, strain dcc1, active compounds read low 1.02 | locus YCL029C, strain bik1, active compounds read low 0.985 | locus YCL061C, strain MRC1, active compounds read low 0.964 | locus YCL069W, strain vba3, active compounds read low 0.971 | locus YCR088W, strain abp1, active compounds read low 0.971 | locus YDL005C, strain med2, active compounds read low 0.963 | locus YDL035C, strain GPR1, active compounds read low 1.01 | locus YDL040C, strain nat1, active compounds read low 0.974 | locus YDL074C, strain BRE1, active compounds read low 0.999 | locus YDL101C, strain DUN1, active compounds read low 0.987 | locus YDL185W, strain tfp1, active compounds read low 0.986 | locus YDL192W, strain arf1, active compounds read low 0.981 | locus YDR001C, strain nth1, active compounds read low 0.956 | locus YDR069C, strain doa4, active compounds read low 0.94 | locus YDR101C, strain arx1, active compounds read low 1 | locus YDR137W, strain rgp1, active compounds read low 0.947 | locus YDR159W, strain sac3, active compounds read low 1.01 | locus YDR162C, strain NBP2, active compounds read low 1 | locus YDR195W, strain ref2 0.906 | locus YDR297W, strain sur2, active compounds read low 0.972 | locus YDR318W, strain mcm21, active compounds read low 0.985 | locus YDR334W, strain swr1, active compounds read low 0.934 | locus YDR335W, strain msn5, active compounds read low 0.964 | locus YDR388W, active compounds read low 0.985 | locus YDR392W, strain spt3, active compounds read low 1.1 | locus YDR502C, strain sam2, active compounds read low 0.985 | locus YEL003W, strain gim4, active compounds read low 0.971 | locus YEL037C, strain rad23, active compounds read low 0.978 | locus YEL061C, strain CIN8 (second series), active compounds read low 0.953 | locus YEL061C, strain CIN8, active compounds read low 0.996 | locus YER015W, strain faa2, active compounds read low 1.01 | locus YER016W, strain bim1, active compounds read low 0.99 | locus YER110C, active compounds read low 0.978 | locus YER111C, strain swi4, active compounds read low 0.968 | locus YER155C, strain BEM2 (second series), active compounds read low 0.954 | locus YER155C, strain BEM2, active compounds read low 0.981 | locus YER167W, strain BCK2, active compounds read low 0.993 | locus YFR010W, strain ubp6, active compounds read low 0.931 | locus YGL078C, strain dbp3, active compounds read low 0.967 | locus YGL086W, strain mad1, active compounds read low 1 | locus YGL167C, strain pmr1, active compounds read low 0.957 | locus YGL173C, strain kem1, active compounds read low 0.966 | locus YGL227W, strain vid30, active compounds read low 0.964 | locus YGL240W, strain doc1, active compounds read low 0.94 | locus YGL248W, strain PDE1, active compounds read low 0.982 | locus YGL253W, strain hxk2, active compounds read low 0.986 | locus YGR135W, strain pre9, active compounds read low 0.945 | locus YGR252W, strain gcn5, active compounds read low 0.948 | locus YHR013C, strain ard1, active compounds read low 0.972 | locus YHR027C, strain rpn1, active compounds read low 0.972 | locus YHR030C, strain SLT2, active compounds read low 0.993 and 0.985 | locus YHR079C, strain IRE1 (second series), active compounds read low 0.989 | locus YHR079C, strain IRE1, active compounds read low 1 | locus YHR094C, strain hxt1, active compounds read low 0.984 | locus YHR129C, strain ARP1, active compounds read low 0.99 | locus YHR142W, strain chs7, active compounds read low 0.957 | locus YHR200W, strain rpn10, active compounds read low 0.986 | locus YIL066C, strain RNR3, active compounds read low 0.989 | locus YIL073C, strain SPO22, active compounds read low 1.01 | locus YIL125W, strain kgd1, active compounds read low 0.989 | locus YIR030C, strain dcg1, active compounds read low 0.979 | locus YJL092W, strain hpr5, active compounds read low 0.963 | locus YJL095W, strain BCK1 (second series), active compounds read low 0.967 | locus YJL095W, strain BCK1, active compounds read low 0.975 and 1.02 | locus YJL115W, strain asf1, active compounds read low 0.949 | locus YJL129C, strain trk1, active compounds read low 0.954 | locus YJL134W, strain LCB3, active compounds read low 0.991 | locus YJL154C, strain vps35, active compounds read low 0.959 | locus YJL164C, strain tpk1, active compounds read low 1.02 | locus YJL166W, strain qcr8, active compounds read low 0.932 | locus YJL168C, strain set2, active compounds read low 0.981 | locus YJL187C, strain SWE1 (second series), active compounds read low 0.985 | locus YJL187C, strain SWE1, active compounds read low 0.977 | locus YJR043C, strain POL32, active compounds read low 1.01 | locus YJR066W, strain TOR1, active compounds read low 0.969 | locus YJR075W, strain HOC1, active compounds read low 0.993 | locus YKL009W, strain mrt4, active compounds read low 0.996 | locus YKL068W, active compounds read low 0.991 | locus YKL085W, strain MDH1 (second series), active compounds read low 0.979 | locus YKL085W, strain MDH1, active compounds read low 0.979 | locus YKL160W, strain elf1, active compounds read low 0.972 | locus YKL190W, strain CNB1, active compounds read low 1 | locus YKR001C, strain vps1, active compounds read low 0.997 | locus YKR026C, strain gcn3, active compounds read low 0.961 | locus YKR091W, strain srl3, active compounds read low 0.984 | locus YLL001W, strain dnm1, active compounds read low 0.926 | locus YLL026W, active compounds read low 0.948 | locus YLL041C, strain sdh2, active compounds read low 0.976 | locus YLR027C, strain aat2, active compounds read low 0.958 | locus YLR039C, strain RIC1, active compounds read low 0.958 | locus YLR058C, strain SHM2, active compounds read low 0.983 | locus YLR102C, strain apc9, active compounds read low 0.989 | locus YLR113W, strain HOG1, active compounds read low 1.02 | locus YLR221C, strain rsa3, active compounds read low 1.01 | locus YLR258W, strain gsy2, active compounds read low 1.01 | locus YLR262C, strain YPT6 (second series), active compounds read low 0.941 | locus YLR262C, strain YPT6, active compounds read low 1.02 | locus YLR268W, strain sec22, active compounds read low 0.984 | locus YLR320W, strain mms22, active compounds read low 1.01 | locus YLR330W, strain CHS5, active compounds read low 0.988 | locus YLR342W, strain FKS1 (second series), active compounds read low 1 | locus YLR342W, strain FKS1, active compounds read low 0.955 | locus YLR357W, strain rsc2, active compounds read low 0.928 | locus YLR370C, strain arc18, active compounds read low 0.959 | locus YLR371W, strain rom2, active compounds read low 0.975 | locus YLR384C, strain iki3, active compounds read low 0.958 | locus YLR418C, strain cdc73, active compounds read low 0.938 | locus YML016C, strain PPZ1, active compounds read low 0.992 | locus YML032C, strain rad52, active compounds read low 0.999 | locus YML120C, strain ndi1, active compounds read low 0.956 | locus YML124C, strain tub3, active compounds read low 0.991 | locus YMR058W, strain fet3, active compounds read low 0.954 | locus YMR078C, strain ctf18, active compounds read low 0.981 | locus YMR125W, strain sto1, active compounds read low 0.965 | locus YMR129W, active compounds read low 0.971 | locus YMR205C, strain PFK2, active compounds read low 0.978 | locus YMR223W, strain ubp8, active compounds read low 0.959 | locus YMR231W, strain pep5, active compounds read low 0.964 | locus YMR307W, strain GAS1, active compounds read low 0.961 | locus YNL067W, strain RPL9B, active compounds read low 0.999 | locus YNL071W, strain lat1, active compounds read low 0.984 | locus YNL128W, strain TEP1, active compounds read low 0.979 | locus YNL183C, strain NPR1, active compounds read low 0.97 | locus YNL209W, strain ssb2, active compounds read low 0.986 | locus YNL233W, strain BNI4, active compounds read low 0.986 | locus YNL248C, strain rpa49, active compounds read low 0.978 | locus YNL250W, strain rad50, active compounds read low 0.977 | locus YNL271C, strain bni1, active compounds read low 0.967 | locus YNL298W, strain CLA4, active compounds read low 0.985 | locus YNL307C, strain MCK1, active compounds read low 0.99 | locus YNL322C, strain KRE1 (second series), active compounds read low 0.965 | locus YNL322C, strain KRE1, active compounds read low 0.995 | locus YNR049C, strain mso1, active compounds read low 0.971 | locus YNR052C, strain pop2, active compounds read low 0.984 | locus YOL006C, strain TOP1, active compounds read low 0.964 | locus YOL012C, strain htz1 0.703 | locus YOL147C, strain pex11, active compounds read low 0.978 | locus YOR001W, strain rrp6, active compounds read low 0.943 | locus YOR061W, strain CKA2, active compounds read low 0.992 | locus YOR069W, strain VPS5, active compounds read low 0.989 | locus YOR070C, strain gyp1, active compounds read low 0.991 | locus YOR080W, strain dia2, active compounds read low 0.966 | locus YOR083W, strain WHI5, active compounds read low 0.961 | locus YOR106W, strain vam3, active compounds read low 0.943 | locus YOR136W, strain idh2, active compounds read low 0.99 | locus YOR144C, strain elg1, active compounds read low 0.992 | locus YOR184W, strain ser1, active compounds read low 0.978 | locus YOR231W, strain MKK1, active compounds read low 1.02 | locus YOR265W, strain rbl2, active compounds read low 0.965 | locus YOR270C, strain vph1, active compounds read low 0.957 | locus YOR290C, strain snf2, active compounds read low 1.01 | locus YOR316C, strain cot1, active compounds read low 0.987 | locus YPL051W, strain arl3, active compounds read low 0.985 | locus YPL055C, strain LGE1, active compounds read low 0.981 | locus YPL078C, strain atp4, active compounds read low 0.904 | locus YPL106C, strain sse1, active compounds read low 0.947 | locus YPL240C, strain hsp82, active compounds read low 0.968 | locus YPL256C, strain CLN2, active compounds read low 0.993 | locus YPR119W, strain clb2, active compounds read low 0.986 | locus YPR141C, strain kar3, active compounds read low 0.977 | locus YPR163C, strain tif3, active compounds read low 0.976 | locus YPR167C, strain met16, active compounds read low 0.986 | strain wtn01, active compounds read low 0.981
